Data reported in PubChem BioAssay.
Active and inactive are the calls of the source.

Assays:
[1] = binders of probe aFSTL3 on microarray, primary screen, stem cell growth factor project, biochemical, small-molecule microarray, fluorescence 635/667 (AID 1064); conditions: higher = more signal;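 also: measures binding of the biotinylated anti-FSTL3 antibody to printed compounds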
[2] = binders from COS7 lysate, DM2A8 probe, primary screen, torsin A project, cell lysate, small-molecule microarray, fluorescence 635/667 (AID 1065); conditions: higher = more signal, COS7 lysate expressing mutant human TOR1A
[3] = binders of probe aFGF2 on microarray, primary screen, stem cell growth factor project, biochemical, small-molecule microarray, fluorescence 635/667 (AID 1067); conditions: higher = more signal;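 also: measures binding of biotinylated aFGF2 protein to printed compounds on slides; z-score merges feature fluorescence and signal-to-noise across triplicate slides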
[4] = binders of probe aFGF10 on microarray, primary screen, stem cell growth factor project, biochemical, small-molecule microarray, fluorescence 635/667 (AID 1071); conditions: higher = more signal;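 also: score merges 667 nm spot intensity and signal to noise from triplicate slides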
[5] = molecular target: Neurogenic locus notch homolog protein 2 (Homo sapiens) (UniProt Q04721); test: Notch2 binders on small-molecule microarrays, primary screen, biochemical, small-molecule microarray, 635 nm fluorescence, stem cell growth factors (AID 1073); conditions: Notch2 binding, higher = more signal
[6] = molecular target: Pro-neuregulin-1, membrane-bound isoform (Homo sapiens) (UniProt Q02297); test: NRG1 binders on small-molecule microarrays, primary screen, psychiatric disease protein project, biochemical, small-molecule microarray, fluorescence 635/667 (AID 1075); conditions: NRG1 binding, 635 nm fluorescence, higher = more signal;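 also: score combines 667 nm spot fluorescence with signal to noise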
[7] = system: Neuregulin-1 EGF-like domain; test: binders of neuregulin-1 EGF-like domain, primary screen, biochemical, small-molecule microarray, 635 nm fluorescence (AID 1081); conditions: small-molecule microarray binding, higher = more signal;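 also: binding of the protein to compounds printed on small-molecule microarray slides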
[8] = FRG1 promoter luciferase signal modulators, primary screen, FRG1 inhibition for FSHD, cell-based, C2C12 myotubes, firefly/Renilla luciferase, luminescence (AID 1084); conditions: higher = more signal, called active from +8 up or from −8 down
[9] = binders of probe aFST on microarray, primary screen, stem cell growth factor project, biochemical, small-molecule microarray, fluorescence 635/667 (AID 1086); conditions: higher = more signal;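 also: score merges 667 nm fluorescence with signal-to-noise of each printed compound spot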
[10] = binders of probe aHhip on microarray, primary screen, stem cell growth factor project, biochemical, small-molecule microarray, fluorescence 635/667 (AID 1087); conditions: higher = more signal;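 also: score merges spot fluorescence at 667nm with spot signal to noise ratio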
[11] = system: PRMT1 (protein arginine N-methyltransferase 1); test: PRMT1 binders on small-molecule microarrays, primary screen, biochemical, small-molecule microarray, 635 nm fluorescence (AID 1088); conditions: small-molecule microarray binding, higher = more signal;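 also: binding of Prmt1 protein to compounds spotted on small-molecule microarray slides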
[12] = yeast growth modulation, basal conditions, primary screen, YJM789 clinical isolate, OD600, 24 h (AID 1089);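 also: growth of clinical yeast isolate S. cerevisiae YJM 789 seeded 1000 cells per well; test concentration not given here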; conditions: S. cerevisiae YJM789 growth, higher = more signal, called active from +8 up or from −8 down
[13] = fission yeast growth modulation, primary screen, strain 972, OD600, 24 h, no modulator (AID 1090);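 also: basal condition with compound alone and no growth modifier present; test concentration not given here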; conditions: S. pombe 972 growth, higher = more signal, called active from +8 up or from −8 down
[14] = S. cerevisiae growth modulation with rapamycin, primary screen, strain BY4716, OD600, 96 h (AID 1091); conditions: higher = more signal, called active from +8 up or from −8 down; also: test concentration not given here
[15] = molecular target: Torsin-1A-interacting protein 2 (Homo sapiens) (UniProt Q8NFQ8); test: LULL1 binders on small-molecule microarray, primary screen, cell lysate, human LULL1 lysate, 635/667 nm fluorescence (AID 1092); conditions: hLULL1 lysate binding, 635 nm fluorescence, higher = more signal;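 also: probe is lysate of COS7 cells overexpressing human LULL1; score merges per-feature 667 nm fluorescence with signal-to-noise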
[16] = E. coli growth modulation, two-sided OD650, primary screen, E. coli filamentation project, strain DRC41, 24 h (AID 1093); conditions: OD650, 24 h, higher = more signal, called active from +8 up or from −8 down;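 also: MC1000 strain lacking acrAB efflux and sulA so SOS filamentation is blocked; test concentration not given here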
[17] = small-molecule microarray binders of probe aLefty2, primary screen, biochemical, biotinylated probe, 635/667 nm fluorescence (AID 1094); conditions: higher = more signal;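 also: score merges spot fluorescence near 667 nm with spot signal-to-noise ratio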
[18] = system: Noggin (protein binding on small-molecule microarray); test: Noggin binders on small-molecule microarray, primary screen, biochemical, 635/667 nm fluorescence (AID 1095); conditions: 635 nm fluorescence, higher = more signal;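 also: score merges 667 nm feature fluorescence with signal to noise over triplicate slides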
[19] = molecular target: Neurogenic locus notch homolog protein 3 (Homo sapiens) (UniProt Q9UM47); test: NOTCH3 binders on small-molecule microarray, primary screen, biochemical, 635/667 nm fluorescence (AID 1096); conditions: NOTCH3 binding, 635 nm fluorescence, higher = more signal
[20] = small-molecule microarray binders of probe aEGFR, primary screen, biochemical, biotinylated probe, 635/667 nm fluorescence (AID 1097); conditions: higher = more signal;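 also: probe is a biotinylated anti-EGFR antibody binding compounds printed on slides; score combines fluorescence near 667 nm and signal to noise of each spot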

Chain of Neurogenic locus notch homolog protein 3 (Homo sapiens) (Q9UM47 whole entry, looked up): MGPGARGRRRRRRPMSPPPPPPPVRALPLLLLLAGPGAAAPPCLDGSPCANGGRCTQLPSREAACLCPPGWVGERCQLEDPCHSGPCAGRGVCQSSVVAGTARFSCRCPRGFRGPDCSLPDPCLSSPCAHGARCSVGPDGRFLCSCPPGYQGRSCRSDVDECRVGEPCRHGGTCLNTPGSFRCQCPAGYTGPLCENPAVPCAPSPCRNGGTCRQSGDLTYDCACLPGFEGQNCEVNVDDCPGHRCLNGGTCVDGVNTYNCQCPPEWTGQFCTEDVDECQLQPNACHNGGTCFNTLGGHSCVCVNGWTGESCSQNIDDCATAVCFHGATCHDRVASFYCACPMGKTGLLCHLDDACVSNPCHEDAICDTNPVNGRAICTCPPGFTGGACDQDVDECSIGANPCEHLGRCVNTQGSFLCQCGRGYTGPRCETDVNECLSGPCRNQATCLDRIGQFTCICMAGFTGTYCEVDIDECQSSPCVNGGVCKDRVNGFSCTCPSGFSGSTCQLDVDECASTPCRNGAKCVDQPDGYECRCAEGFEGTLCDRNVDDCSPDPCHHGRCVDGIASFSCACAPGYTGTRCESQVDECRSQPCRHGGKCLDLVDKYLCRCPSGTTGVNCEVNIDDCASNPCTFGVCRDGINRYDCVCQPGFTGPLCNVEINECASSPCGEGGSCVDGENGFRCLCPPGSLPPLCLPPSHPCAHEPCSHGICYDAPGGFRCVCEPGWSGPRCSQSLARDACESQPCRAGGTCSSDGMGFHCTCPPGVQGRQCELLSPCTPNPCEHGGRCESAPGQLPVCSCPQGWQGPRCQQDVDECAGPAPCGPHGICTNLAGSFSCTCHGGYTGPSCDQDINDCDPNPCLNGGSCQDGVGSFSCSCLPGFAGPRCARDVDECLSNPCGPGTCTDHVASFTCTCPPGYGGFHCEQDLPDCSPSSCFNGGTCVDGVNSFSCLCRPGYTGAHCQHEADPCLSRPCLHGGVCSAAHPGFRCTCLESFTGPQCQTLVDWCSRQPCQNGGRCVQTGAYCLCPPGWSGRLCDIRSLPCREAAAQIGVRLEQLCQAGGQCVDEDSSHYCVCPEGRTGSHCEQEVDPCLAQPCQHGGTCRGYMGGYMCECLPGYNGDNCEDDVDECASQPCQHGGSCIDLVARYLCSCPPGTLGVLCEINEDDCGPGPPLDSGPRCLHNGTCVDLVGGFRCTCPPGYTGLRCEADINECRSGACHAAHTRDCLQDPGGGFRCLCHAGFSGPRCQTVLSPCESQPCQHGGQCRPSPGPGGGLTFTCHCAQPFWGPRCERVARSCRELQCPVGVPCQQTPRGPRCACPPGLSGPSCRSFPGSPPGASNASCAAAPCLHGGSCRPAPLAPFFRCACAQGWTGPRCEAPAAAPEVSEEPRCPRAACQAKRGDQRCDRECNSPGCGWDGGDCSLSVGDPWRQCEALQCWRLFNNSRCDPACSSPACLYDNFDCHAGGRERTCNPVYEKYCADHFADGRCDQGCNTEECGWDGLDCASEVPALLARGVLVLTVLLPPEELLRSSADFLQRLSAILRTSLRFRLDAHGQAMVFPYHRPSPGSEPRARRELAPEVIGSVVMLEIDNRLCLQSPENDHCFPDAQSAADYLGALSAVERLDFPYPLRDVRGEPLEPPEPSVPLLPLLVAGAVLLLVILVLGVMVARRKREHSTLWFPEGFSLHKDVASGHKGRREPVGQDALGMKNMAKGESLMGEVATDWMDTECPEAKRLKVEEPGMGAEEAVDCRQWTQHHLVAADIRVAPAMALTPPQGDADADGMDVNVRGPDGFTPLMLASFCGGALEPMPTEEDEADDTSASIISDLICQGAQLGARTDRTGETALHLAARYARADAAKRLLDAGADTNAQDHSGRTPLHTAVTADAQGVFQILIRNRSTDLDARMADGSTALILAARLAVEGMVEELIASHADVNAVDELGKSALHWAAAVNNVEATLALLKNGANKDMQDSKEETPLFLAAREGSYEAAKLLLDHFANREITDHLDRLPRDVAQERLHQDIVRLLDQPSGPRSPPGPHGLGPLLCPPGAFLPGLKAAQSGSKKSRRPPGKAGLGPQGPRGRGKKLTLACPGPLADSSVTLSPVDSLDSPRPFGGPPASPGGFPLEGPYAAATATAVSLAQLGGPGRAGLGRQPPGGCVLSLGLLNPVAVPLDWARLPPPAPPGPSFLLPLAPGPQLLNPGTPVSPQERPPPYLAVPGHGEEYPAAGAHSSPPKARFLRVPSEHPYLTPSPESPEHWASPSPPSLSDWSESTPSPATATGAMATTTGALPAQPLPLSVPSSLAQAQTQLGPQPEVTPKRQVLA
Chain of Neurogenic locus notch homolog protein 2 (Homo sapiens) (Q04721 whole entry, looked up, canonical isoform): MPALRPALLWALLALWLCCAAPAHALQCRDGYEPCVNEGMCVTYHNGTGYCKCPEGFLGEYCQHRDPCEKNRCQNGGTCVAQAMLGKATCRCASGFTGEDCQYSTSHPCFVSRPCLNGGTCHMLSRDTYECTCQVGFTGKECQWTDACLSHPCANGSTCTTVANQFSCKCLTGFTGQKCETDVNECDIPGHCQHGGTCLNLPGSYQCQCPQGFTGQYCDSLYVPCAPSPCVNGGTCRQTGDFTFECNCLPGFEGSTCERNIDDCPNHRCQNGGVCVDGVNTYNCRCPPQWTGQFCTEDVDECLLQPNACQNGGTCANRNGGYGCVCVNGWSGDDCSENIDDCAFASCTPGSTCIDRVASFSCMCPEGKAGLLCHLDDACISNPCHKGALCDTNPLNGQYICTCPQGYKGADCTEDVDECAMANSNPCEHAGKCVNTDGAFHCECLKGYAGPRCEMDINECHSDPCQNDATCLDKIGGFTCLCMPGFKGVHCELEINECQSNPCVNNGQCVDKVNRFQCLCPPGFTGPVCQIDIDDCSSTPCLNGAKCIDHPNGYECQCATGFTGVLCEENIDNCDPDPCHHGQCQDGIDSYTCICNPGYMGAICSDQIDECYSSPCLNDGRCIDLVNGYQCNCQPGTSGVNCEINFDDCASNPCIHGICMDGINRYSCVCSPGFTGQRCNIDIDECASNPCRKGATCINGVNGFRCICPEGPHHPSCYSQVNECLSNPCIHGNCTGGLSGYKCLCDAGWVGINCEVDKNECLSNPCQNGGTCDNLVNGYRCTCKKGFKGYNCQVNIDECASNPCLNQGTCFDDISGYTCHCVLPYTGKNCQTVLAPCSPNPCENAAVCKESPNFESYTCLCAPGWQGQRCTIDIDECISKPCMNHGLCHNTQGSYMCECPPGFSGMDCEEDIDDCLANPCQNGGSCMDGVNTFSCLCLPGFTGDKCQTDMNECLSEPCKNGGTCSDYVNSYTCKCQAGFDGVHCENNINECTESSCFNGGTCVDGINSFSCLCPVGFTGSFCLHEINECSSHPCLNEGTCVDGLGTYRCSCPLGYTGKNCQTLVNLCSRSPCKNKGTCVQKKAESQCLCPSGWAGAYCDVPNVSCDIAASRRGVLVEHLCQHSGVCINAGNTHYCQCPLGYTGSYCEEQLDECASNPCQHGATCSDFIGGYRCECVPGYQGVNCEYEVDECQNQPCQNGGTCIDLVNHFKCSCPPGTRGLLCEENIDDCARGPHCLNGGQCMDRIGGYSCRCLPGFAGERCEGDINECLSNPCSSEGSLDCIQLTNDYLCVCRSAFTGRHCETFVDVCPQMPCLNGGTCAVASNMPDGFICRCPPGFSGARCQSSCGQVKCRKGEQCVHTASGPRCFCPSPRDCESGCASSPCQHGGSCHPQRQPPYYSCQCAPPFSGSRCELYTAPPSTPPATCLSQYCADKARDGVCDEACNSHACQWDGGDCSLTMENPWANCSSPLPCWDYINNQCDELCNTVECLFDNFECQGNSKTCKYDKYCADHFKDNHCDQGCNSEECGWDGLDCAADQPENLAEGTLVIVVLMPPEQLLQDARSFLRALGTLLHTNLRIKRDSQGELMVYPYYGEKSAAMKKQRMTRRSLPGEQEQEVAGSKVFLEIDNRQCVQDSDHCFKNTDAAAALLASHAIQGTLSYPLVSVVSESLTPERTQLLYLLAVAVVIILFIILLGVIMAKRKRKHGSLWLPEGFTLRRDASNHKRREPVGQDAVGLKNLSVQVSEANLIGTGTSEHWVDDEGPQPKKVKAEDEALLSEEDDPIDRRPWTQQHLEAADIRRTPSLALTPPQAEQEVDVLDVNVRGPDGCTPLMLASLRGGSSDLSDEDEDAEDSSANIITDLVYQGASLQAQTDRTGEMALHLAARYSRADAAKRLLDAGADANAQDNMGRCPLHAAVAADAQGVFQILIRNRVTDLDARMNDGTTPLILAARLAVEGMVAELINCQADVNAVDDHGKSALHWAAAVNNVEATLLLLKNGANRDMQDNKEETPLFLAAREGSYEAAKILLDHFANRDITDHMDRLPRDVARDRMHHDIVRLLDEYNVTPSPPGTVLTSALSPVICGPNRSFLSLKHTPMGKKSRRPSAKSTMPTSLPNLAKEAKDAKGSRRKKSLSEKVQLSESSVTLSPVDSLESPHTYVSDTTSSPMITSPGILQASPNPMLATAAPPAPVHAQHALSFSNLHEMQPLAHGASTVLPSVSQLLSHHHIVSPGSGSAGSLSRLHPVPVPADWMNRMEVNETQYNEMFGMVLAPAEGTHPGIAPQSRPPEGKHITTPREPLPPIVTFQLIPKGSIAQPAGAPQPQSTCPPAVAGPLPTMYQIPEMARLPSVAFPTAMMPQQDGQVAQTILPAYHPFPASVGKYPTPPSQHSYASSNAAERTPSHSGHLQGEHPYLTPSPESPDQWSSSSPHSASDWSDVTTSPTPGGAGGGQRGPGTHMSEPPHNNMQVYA

SMILES | composite z-score [1] | composite z-score [2] | composite z-score [3] | composite z-score [4] | composite z-score [5] | composite z-score [6] | composite z-score [7] | z-score [8] | composite z-score [9] | composite z-score [10] | composite z-score [11] | z-score [12] | z-score [13] | z-score [14] | composite z-score [15] | z-score [16] | composite z-score [17] | composite z-score [18] | composite z-score [19] | composite z-score [20]
COC(=O)[C@@H]1CC[C@H](C)[C@@H](c2ccc(Br)cc2)N1C(=O)C(F)(F)F | -0.23 | -0.214 | -0.108 | -0.148 | -0.232 | -0.493 | -0.677 | -0.589 (inactive) | -0.249 | -0.412 | -1.18 | 0.61 (inactive) | 0.186 (inactive) | 2.16 (inactive) | 1.25 | 0.11 (inactive) | -0.22 | -0.281 | -0.446 | -0.226
O=C1[C@H]2[C@H]3[C@H](O)[C@H](O)CC(=NOCc4ccccc4)[C@H]3CC[C@H]2C(=O)N1C1CCCCC1 | -0.483 | 0.357 | -0.0934 | 0.412 | 0.691 | 0.195 | 1.03 | 0.111 (inactive) | 0.404 | -0.0645 | 0.542 | -0.577 (inactive) | -0.355 (inactive) | -0.858 (inactive) | 1.23 | 0.119 (inactive) | -0.162 | 0.423 | 1.14 | -0.0691
COC(=O)CC=C[C@@H](C)[C@@H](C=NOC(C)CN1CCCCc2nc(C)c(C)cc21)NS(=O)(=O)c1ccc(C)cc1 (stereo not given in full) | 0.061 | 0.751 | -0.0422 | 0.471 | 0.318 | -0.279 | -0.776 | 0.511 (inactive) | 0.38 | 0.0735 | 0.63 | -1.12 (inactive) | 0.22 (inactive) | 0.121 (inactive) | -0.137 | 0.86 (inactive) | 0.0768 | 0.52 | 0.265 | -0.0836
CCCNC(=O)OC[C@H]1O[C@H](CCON=C[C@@H](C)[C@H](OCc2ccccc2)C(C)C)C=C[C@@H]1Oc1ccc(OC)cc1 | -0.273 | 0.729 | -0.161 | 0.416 | -0.566 | -0.645 | -0.814 | -0.748 (inactive) | -0.307 | -0.0346 | -0.295 | -2.24 (inactive) | -1.52 (inactive) | -0.25 (inactive) | -0.605 | -1.13 (inactive) | -0.0753 | -0.0593 | -0.942 | -0.141
CON=C[C@@H](OC)[C@H](C)C=CCC(=O)OC | -0.447 | 0.0818 | -0.191 | 0.172 | -0.0904 | -0.513 | -0.499 | -0.0681 (inactive) | 0.272 | 0.0401 | -0.608 | -0.177 (inactive) | -0.289 (inactive) | -0.0697 (inactive) | -0.312 | 0.0478 (inactive) | -0.0702 | 0.327 | -0.151 | -0.22
CC(C)=CCCC(C)=CCON=C1C[C@@H](O)[C@@H](O)[C@@H]2[C@@H]3C(=O)N(c4cccc(Oc5ccccc5)c4)C(=O)[C@@H]3CC[C@H]12 | -0.304 | -0.0323 | -0.0296 | 0.0259 | 0.206 | 0.691 | 0.877 | 0.122 (inactive) | 0.305 | 0.06 | 1.04 | 0.788 (inactive) | -0.0823 (inactive) | -0.407 (inactive) | 1.12 | 0.204 (inactive) | -0.138 | 0.485 | 0.782 | 0.0209
COc1ccc(O[C@H]2C=C[C@@H](c3ccccc3)O[C@@H]2COC(=O)CCC(C)=NOC[C@@H](O)COCc2ccco2)cc1 | 0.776 | -1.81 | -0.411 | -1.98 | -2.67 | -1.28 | -0.649 | 0.838 (inactive) | -2.3 | -0.115 | -1.02 | -1.2 (inactive) | -0.761 (inactive) | -0.244 (inactive) | -1.82 | -0.541 (inactive) | -0.443 | -1.66 | -1.74 | -0.48
Cc1ccc(C(C)C)n1C(=O)OC(C)(C)C | -0.504 | 0.166 | -0.0621 | 0.357 | 0.404 | -0.199 | 0.477 | -1.08 (inactive) | -0.3 | 0.0749 | 0.0565 | -0.923 (inactive) | -0.817 (inactive) | -0.665 (inactive) | 0.345 | -0.315 (inactive) | -0.138 | 0.535 | 0.915 | -0.0549
O=C1C=C[C@@H](O)[C@@H]2[C@@H]3C(=O)N(Cc4ccccc4)C(=O)[C@@H]3CC[C@@H]12 | -0.496 | -0.0062 | -0.171 | 0.373 | 0.632 | 0.159 | 0.543 | -0.895 (inactive) | 0.0563 | 0.226 | -0.136 | 0.0129 (inactive) | -0.676 (inactive) | -0.795 (inactive) | 0.0218 | 0.575 (inactive) | -0.147 | 0.562 | 0.798 | -0.104
C[C@@H]1CC[C@@H](C(=O)O)N[C@H]1c1cccc(N2CCOCC2)c1 | -0.406 | 0.179 | -0.0428 | 0.268 | 0.887 | 0.0719 | 0.251 | -1.79 (inactive) | 0.253 | -0.134 | -0.618 | 0.395 (inactive) | -0.623 (inactive) | -0.591 (inactive) | 0.879 | 1.64 (inactive) | -0.106 | 0.377 | 0.597 | -0.106
CC(=O)OC[C@H]1O[C@@H](ON=C(C)CCC(=O)OC[C@H]2O[C@H](C#Cc3ccccc3)C=C[C@@H]2Oc2ccc(C)cc2)[C@H](OC(C)=O)[C@@H](OC(C)=O)[C@@H]1OC(C)=O | -0.65 | 0.745 | 0.0309 | 1.12 | 0.951 | 0.51 | 0.938 | 0.66 (inactive) | 0.31 | -0.0994 | 1.54 | 0.82 (inactive) | 0.882 (inactive) | -0.211 (inactive) | 2.3 | 0.142 (inactive) | -0.122 | 1.36 | 0.936 | -0.0455
